The values that follow come from ChEMBL document CHEMBL1961873, “Compounds: GSK PKIS; Assays: Nanosyn kinase panel” (2012).

Assay [1] deals with Glycogen synthase kinase-3 beta (Homo sapiens) (UniProt P49841). Particulars: at 1 µM.
The target in assay [2] is Homeodomain-interacting protein kinase 1 (Homo sapiens) (UniProt Q86Z02). Particulars: at 0.1 µM.
For assay [3] the target is unchanged. As to conditions: at 1 µM.
Assay [4] has as its target T1, Homeodomain-interacting protein kinase 4 (Homo sapiens) (UniProt Q8NE63).
T1 sequence (whole entry): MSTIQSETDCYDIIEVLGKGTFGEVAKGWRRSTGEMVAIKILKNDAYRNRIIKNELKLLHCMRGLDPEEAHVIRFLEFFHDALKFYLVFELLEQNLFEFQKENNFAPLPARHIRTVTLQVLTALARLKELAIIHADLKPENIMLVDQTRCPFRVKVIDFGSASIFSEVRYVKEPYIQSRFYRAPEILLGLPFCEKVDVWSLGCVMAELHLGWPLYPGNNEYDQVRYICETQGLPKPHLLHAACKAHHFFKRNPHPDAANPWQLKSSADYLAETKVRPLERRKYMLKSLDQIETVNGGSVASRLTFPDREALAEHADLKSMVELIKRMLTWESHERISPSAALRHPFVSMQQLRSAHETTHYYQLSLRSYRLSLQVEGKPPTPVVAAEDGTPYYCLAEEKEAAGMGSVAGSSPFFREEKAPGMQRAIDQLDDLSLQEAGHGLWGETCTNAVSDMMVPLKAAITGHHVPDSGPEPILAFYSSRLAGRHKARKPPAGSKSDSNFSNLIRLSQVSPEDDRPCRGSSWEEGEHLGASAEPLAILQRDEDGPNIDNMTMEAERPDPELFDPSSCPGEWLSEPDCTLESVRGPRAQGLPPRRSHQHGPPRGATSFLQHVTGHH
As to conditions: at 0.1 µM.

The target of assay [5] is T1, Homeodomain-interacting protein kinase 4 (Homo sapiens). Particulars: at 1 µM.
The target in assay [6] is Mitogen-activated protein kinase 9 (Homo sapiens) (UniProt P45984). As to conditions: at 0.1 µM.
Sequence of Mitogen-activated protein kinase 9 (Homo sapiens) (P45984 whole entry, looked up): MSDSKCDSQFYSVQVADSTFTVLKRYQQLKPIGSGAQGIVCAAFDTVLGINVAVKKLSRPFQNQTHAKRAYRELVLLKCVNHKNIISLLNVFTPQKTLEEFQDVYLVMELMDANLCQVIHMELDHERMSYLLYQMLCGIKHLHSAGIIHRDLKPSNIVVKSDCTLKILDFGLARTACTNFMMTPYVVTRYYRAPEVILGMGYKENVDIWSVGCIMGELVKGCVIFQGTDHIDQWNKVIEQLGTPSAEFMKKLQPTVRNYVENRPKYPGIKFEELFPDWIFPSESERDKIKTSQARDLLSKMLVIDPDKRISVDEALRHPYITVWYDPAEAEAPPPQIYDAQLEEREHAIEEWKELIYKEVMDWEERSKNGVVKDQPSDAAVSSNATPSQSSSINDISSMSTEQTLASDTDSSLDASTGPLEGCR
Assay [7] shares this target. Particulars: at 1 µM.
In assay [8] the target is Mitogen-activated protein kinase 1 (Homo sapiens) (UniProt P28482). Particulars: at 0.1 µM.
Sequence of Mitogen-activated protein kinase 1 (Homo sapiens) (P28482 whole entry): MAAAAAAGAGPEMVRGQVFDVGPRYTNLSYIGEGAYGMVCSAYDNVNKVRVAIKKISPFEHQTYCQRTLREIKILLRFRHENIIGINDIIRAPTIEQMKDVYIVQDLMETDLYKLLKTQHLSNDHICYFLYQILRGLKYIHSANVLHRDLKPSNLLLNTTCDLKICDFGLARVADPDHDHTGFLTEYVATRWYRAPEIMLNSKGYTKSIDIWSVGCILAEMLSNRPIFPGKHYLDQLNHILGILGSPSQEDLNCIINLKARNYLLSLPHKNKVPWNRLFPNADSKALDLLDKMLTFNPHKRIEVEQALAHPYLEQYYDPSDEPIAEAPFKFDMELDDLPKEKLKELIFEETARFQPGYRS
The target is the same in assay [9]. Particulars: at 1 µM.
The target in assay [10] is Mitogen-activated protein kinase 3 (Homo sapiens) (UniProt P27361). Particulars: at 0.1 µM.
Sequence of Mitogen-activated protein kinase 3 (Homo sapiens) (P27361 whole entry): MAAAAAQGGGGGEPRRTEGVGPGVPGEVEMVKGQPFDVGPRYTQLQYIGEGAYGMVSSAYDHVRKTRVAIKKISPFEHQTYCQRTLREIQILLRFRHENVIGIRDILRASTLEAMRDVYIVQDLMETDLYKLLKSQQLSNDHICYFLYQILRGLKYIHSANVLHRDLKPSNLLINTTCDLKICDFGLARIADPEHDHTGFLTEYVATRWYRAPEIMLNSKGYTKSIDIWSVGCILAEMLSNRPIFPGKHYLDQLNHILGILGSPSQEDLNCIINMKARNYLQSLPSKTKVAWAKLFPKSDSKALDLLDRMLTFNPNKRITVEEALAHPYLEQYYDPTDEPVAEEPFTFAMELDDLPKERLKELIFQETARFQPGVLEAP
Assay [11] has the same target. As to conditions: at 1 µM.
Assay [12] deals with SRSF protein kinase 3 (Homo sapiens) (UniProt Q9UPE1). As to conditions: at 0.1 µM.
Sequence of SRSF protein kinase 3 (Homo sapiens) (Q9UPE1 whole entry): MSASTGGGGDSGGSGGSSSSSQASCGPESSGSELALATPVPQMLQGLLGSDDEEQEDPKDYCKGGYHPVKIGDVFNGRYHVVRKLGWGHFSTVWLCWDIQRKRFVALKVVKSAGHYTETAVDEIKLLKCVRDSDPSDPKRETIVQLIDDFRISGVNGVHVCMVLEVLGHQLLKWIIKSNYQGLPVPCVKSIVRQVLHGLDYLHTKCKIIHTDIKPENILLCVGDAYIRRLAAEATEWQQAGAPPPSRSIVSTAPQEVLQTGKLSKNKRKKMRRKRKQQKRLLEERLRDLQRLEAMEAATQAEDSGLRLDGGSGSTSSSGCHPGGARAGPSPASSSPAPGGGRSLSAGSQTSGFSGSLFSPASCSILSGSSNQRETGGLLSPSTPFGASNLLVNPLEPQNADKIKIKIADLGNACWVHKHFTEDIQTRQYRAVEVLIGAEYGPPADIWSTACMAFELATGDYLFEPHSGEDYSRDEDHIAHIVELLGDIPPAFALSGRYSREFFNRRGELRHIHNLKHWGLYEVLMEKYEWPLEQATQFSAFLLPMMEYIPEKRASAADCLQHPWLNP
The target is the same in assay [13]. Particulars: at 1 µM.
The target of assay [14] is Mitogen-activated protein kinase 14 (Homo sapiens) (UniProt Q16539). As to conditions: at 0.1 µM.
Sequence of Mitogen-activated protein kinase 14 (Homo sapiens) (Q16539 whole entry): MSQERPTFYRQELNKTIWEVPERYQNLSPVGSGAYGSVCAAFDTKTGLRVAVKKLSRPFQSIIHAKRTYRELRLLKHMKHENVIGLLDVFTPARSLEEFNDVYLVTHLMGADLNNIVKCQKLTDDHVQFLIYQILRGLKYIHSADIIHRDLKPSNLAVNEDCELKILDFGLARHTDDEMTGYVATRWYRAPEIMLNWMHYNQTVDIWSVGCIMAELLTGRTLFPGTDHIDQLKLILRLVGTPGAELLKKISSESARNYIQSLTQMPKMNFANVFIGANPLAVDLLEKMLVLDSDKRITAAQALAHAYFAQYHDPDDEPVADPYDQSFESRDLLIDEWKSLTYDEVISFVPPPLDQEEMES
The target is the same in assay [15]. Particulars: at 1 µM.
Assay [16] concerns the target Mitogen-activated protein kinase 11 (Homo sapiens) (UniProt Q15759). As to conditions: at 0.1 µM.
Assay [17] has the same target. Particulars: at 1 µM.
The target in assay [18] is T2, Mitogen-activated protein kinase 13 (Homo sapiens) (UniProt O15264).
T2 sequence (whole entry): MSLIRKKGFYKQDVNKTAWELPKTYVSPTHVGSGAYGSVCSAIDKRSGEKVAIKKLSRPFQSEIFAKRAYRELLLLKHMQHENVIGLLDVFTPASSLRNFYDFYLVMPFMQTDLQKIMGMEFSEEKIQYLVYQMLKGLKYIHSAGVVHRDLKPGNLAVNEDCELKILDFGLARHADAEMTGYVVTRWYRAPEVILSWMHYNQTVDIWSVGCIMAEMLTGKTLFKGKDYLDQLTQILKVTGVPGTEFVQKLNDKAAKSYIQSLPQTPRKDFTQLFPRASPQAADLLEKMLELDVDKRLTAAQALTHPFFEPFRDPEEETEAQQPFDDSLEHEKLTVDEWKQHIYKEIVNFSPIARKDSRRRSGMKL
Particulars: at 0.1 µM.

For assay [19], the target named is T2, Mitogen-activated protein kinase 13 (Homo sapiens). Particulars: at 1 µM.
In assay [20] the target is T3, Mitogen-activated protein kinase 12 (Homo sapiens) (UniProt P53778).
T3 sequence (whole entry): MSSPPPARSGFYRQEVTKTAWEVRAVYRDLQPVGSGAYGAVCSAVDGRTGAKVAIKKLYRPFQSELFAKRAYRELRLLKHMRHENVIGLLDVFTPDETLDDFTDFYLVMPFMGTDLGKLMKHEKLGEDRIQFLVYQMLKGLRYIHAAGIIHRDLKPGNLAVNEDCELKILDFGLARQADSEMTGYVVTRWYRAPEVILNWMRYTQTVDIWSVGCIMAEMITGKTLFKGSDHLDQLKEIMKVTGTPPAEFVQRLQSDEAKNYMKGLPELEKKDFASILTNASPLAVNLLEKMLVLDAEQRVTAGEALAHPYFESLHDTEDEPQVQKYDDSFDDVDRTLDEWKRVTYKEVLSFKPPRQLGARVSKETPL
Particulars: at 0.1 µM.

As a reminder, the inhibition is the relative decrease from the control value, in per cent.

Sequence of Homeodomain-interacting protein kinase 1 (Homo sapiens) (Q86Z02 whole entry, looked up): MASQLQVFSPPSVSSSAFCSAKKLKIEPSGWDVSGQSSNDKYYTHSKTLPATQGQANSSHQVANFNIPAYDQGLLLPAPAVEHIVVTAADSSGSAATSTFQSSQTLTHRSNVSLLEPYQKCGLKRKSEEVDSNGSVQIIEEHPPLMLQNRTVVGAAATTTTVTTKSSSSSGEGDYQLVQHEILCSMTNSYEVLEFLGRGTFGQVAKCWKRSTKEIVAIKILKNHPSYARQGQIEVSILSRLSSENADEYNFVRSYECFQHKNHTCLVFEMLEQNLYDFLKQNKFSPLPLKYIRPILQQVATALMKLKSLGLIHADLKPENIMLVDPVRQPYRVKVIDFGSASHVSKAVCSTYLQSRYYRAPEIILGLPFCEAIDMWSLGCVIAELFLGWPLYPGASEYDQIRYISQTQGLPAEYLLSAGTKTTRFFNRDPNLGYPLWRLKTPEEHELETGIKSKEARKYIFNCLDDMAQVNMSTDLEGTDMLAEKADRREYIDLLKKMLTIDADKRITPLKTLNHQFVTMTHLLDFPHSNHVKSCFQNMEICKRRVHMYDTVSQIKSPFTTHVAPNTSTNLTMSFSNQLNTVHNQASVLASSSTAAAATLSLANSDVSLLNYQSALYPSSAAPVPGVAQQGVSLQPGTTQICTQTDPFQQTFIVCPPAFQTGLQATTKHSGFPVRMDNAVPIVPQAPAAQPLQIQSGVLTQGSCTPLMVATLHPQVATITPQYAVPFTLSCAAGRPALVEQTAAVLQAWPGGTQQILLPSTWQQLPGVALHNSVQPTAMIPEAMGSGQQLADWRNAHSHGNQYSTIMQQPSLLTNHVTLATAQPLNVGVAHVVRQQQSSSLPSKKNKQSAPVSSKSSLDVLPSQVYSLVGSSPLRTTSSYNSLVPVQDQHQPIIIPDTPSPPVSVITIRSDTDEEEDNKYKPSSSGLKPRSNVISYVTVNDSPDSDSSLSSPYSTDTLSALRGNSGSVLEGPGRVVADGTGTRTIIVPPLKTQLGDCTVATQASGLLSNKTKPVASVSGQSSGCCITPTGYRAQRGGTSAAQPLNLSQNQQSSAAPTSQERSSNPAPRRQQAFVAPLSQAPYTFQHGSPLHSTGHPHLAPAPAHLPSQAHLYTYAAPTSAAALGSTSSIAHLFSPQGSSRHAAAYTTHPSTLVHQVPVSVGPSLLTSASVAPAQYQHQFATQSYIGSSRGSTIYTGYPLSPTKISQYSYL
Sequence of Mitogen-activated protein kinase 11 (Homo sapiens) (Q15759 whole entry): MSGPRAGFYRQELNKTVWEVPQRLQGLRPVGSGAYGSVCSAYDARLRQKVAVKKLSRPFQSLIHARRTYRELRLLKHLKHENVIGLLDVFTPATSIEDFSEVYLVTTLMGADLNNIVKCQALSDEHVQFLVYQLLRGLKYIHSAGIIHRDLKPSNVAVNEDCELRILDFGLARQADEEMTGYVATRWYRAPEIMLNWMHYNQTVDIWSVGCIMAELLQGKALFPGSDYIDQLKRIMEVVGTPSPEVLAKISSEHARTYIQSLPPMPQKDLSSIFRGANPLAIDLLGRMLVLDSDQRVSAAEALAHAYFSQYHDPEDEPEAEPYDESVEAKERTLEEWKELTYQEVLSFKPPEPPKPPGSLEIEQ
Sequence of Glycogen synthase kinase-3 beta (Homo sapiens) (P49841 whole entry, looked up): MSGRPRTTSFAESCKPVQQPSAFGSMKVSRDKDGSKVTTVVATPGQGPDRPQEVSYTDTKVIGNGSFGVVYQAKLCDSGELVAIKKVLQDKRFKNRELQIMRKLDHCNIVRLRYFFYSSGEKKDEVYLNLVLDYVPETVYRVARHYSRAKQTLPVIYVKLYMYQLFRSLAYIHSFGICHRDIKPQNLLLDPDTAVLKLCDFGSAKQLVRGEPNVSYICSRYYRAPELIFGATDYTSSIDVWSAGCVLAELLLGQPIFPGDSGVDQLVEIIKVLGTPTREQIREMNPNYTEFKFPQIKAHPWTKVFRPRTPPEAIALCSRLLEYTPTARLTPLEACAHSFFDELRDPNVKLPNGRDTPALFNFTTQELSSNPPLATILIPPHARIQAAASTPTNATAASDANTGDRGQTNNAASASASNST

Turning to `COc1cc(C)c(N(C)C(=O)CN(C)C)cc1Nc1nc(Nc2cccc(F)c2C(N)=O)c2cc[nH]c2n1`, the inhibition in [1] was -3.33%; in [2], -4.07%; in assay [3], 2.02%; in assay [4] it was 0.06%; in assay [5] it was 4.88%; in [6], 1.42%. Moreover, the inhibition turned out to be 2.97% in assay [7]; 0.6% in [8]; 3.4% in assay [9]; 2.26% in assay [10]; 2.25% in assay [11]; 1.68% in assay [12]. Moreover, the inhibition is 1.28% in assay [13]; -0.82% in assay [14]; 3.91% in [15]; 2.56% in assay [16]; 0.98% in assay [17]; 1% in assay [18]. Further, the inhibition in [19] stood at 1.9%; in [20] it was 0.25%.
As for `COc1cc(Nc2ncc3c(C)nc(-c4cccc(C(F)(F)F)c4)n3n2)cc(OC)c1OC`, the inhibition turned out to be 28.1% in assay [1]; 4.84% in assay [2]; 26.8% in assay [3]; 1.83% in assay [4]; 9.08% in [5]; 0.45% in assay [6]. For the same compound, the inhibition in assay [7] is 4.58%; in [8], 5.55%; in assay [9] it was 13%; in assay [10] it was 4.86%; in assay [11], 7.25%; in [12], -0.69%. The inhibition is 3.15% in [13]; 1.25% in [14]; 6.99% in assay [15]; 3.99% in [16]; 8.89% in assay [17]; -0.83% in assay [18]. In addition, the inhibition in [19] amounted to 1.78%; in assay [20] it was 0.21%.
Regarding `COc1cc(N2CCN(C(C)C)CC2)ccc1Nc1nc(Nc2ccc(F)cc2C(=O)NC[C@@H](O)CO)c2cc[nH]c2n1`, the inhibition in assay [1] was -0.58%; in [2], 9.42%; in assay [3], 46.1%; in assay [4], 32.3%; in assay [5], 69.8%; in assay [6], 14.9%. The inhibition in assay [7] was 57.4%; in [8], 0.55%; in assay [9], 7.31%; in [10], 6.47%; in assay [11], 5.1%; in assay [12] it was -4.86%. The inhibition in assay [13] is 2.68%; in assay [14] it was 2.09%; in assay [15] it was 9.88%; in assay [16] it was 4.89%; in [17], 6.16%; in [18], -0.21%. The figures for the inhibition in [19] and in assay [20] were 4.89% and -2.16%, respectively.
As to `CS(=O)(=O)CCNCc1cc(-c2cc3c(Nc4ccc(OCc5cccc(F)c5)c(Cl)c4)ncnc3s2)cs1`, the inhibition was 1.78% in assay [1]; -2.22% in [2]; -1.08% in assay [3]; -0.67% in assay [4]; 1.29% in assay [5]; 3.11% in assay [6]. In addition, the inhibition was determined as 7.13% in assay [7]; 5.61% in assay [8]; 7.79% in [9]; 4.58% in assay [10]; 4.92% in assay [11]; 0.81% in assay [12]. The inhibition was -0.39% in [13]; 7.29% in assay [14]; 8.32% in [15]; 1.8% in assay [16]; 3.36% in assay [17]; 5.45% in assay [18]. The values for the inhibition in assay [19] and in assay [20] were 6.67% and 4.58%, respectively.
Consider `COC(=O)Nc1nc2ccc(Sc3ccc(NC(=O)Nc4cc(C(F)(F)F)ccc4F)cc3)cc2[nH]1`, for which the inhibition in assay [1] was 1.89%; in assay [2], 1.74%; in assay [3] it was 3.89%; in assay [4], 3.14%; in assay [5], 25.5%; in assay [6], 33.9%. The inhibition in [7] is 6.37%; in [8] it was -0.51%; in [9], -0.71%; in assay [10], 1.68%; in assay [11] it was 1.55%; in [12], 0.07%. Besides, the inhibition is 8.97% in assay [13]; 5.88% in [14]; 39.3% in assay [15]; 3.62% in [16]; 34.3% in assay [17]; 1.98% in [18]. Moreover, the inhibition was found to be 2.44% in [19] and 0.78% in assay [20].
For the compound `COc1cc2ncn(-c3cc(OCc4ccccc4C(F)(F)F)c(C(C)=O)s3)c2cc1OC`, the inhibition in assay [1] is 2.85%; in [2], -0.68%; in assay [3], 4.77%; in assay [4] it was 3.23%; in assay [5], 7.24%; in assay [6], 0.67%. Moreover, the inhibition in assay [7] is 0.69%; in [8] it was 5.64%; in assay [9], 5.81%; in assay [10] it was 3.61%; in assay [11], 3.87%; in assay [12], -2.61%. The inhibition was found to be 1.07% in [13]; 4.86% in assay [14]; 3.85% in assay [15]; 5.8% in assay [16]; 4.79% in assay [17]; 2.82% in assay [18]. The inhibition in [19] came out at 2.04%; in [20], 2.87%.
Regarding `CN1CCN(CCCNc2nc3ccc(Oc4ccc(NC(=O)Nc5cc(C(F)(F)F)ccc5F)cc4)cc3[nH]2)CC1`, the inhibition was -1.5% in assay [1]; -6.94% in assay [2]; -3.43% in [3]; 6.45% in assay [4]; 40.6% in [5]; 3.11% in [6]. Further, the inhibition came out at 8.71% in assay [7]; 1.47% in assay [8]; 0.12% in [9]; 1.55% in assay [10]; 0.83% in assay [11]; 2.09% in assay [12]. For the same compound, the inhibition was 4.1% in [13]; 8.14% in [14]; 51.8% in assay [15]; 5.1% in [16]; 22.1% in [17]; 0.46% in assay [18]. The inhibition in [19] is 1.31%; in assay [20], -0.38%.
